Assay results from PubChem BioAssay AID2205 (University of Pittsburgh Molecular Library Screening Center, 2009).
The campaign covered roughly 200,000 compounds. About 1,600 (0.8%) were called active.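 How the source made its calls: active means plate Z-score above 3 for both tubulin-high and condensed-nucleus cell shares, with cell loss under 80%, at 10 µM; inactive means the rest, inconclusive results apart.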 Only a selection was taken, and actives are over-represented in it overall.

Test: tubulin staining increase by stabilizing compounds – imaging, high-content imaging, primary screen (AID 2205);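 on % tubulin-high responders: anti alpha tubulin signal scored within the nucleus-defined area of each cell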;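 on toxicity: 0% = mean cell density of plate MIN control wells and 100% = no cells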
Settings: HeLa tubulin immunostaining HCS, 24 h, at 10 µM; % Hoechst-high responders: measured here: nuclear condensation Hoechst responders, stronger effect = higher value, share of cells brighter than vehicle mean+2SD; % tubulin-high responders: stronger effect = higher value, share of cells brighter than vehicle mean+2SD; toxicity: measured here: cytotoxicity by cell density

| SMILES | % Hoechst-high responders | % tubulin-high responders | toxicity |
| --- | --- | --- | --- |
| O=C(CSc1ccc2nnc(-c3ccccc3)n2n1)N1CCCc2ccccc21 | 4.1% | 2.62% (inactive) | 12.3% |
| COc1ccc(C(=O)NC(=S)Nc2ccc(N3CCCC3)cc2)cc1OC | 1.47% | 1.79% (inactive) | 9.06% |
| COc1ccc(-n2nnnc2-c2nc3ccccc3s2)cc1 | 2.51% | 4.84% (inactive) | 1.66% |
| C=CCOC(=O)C1=C(C)NC(SCC(=O)OCC)=C(C#N)C1c1ccc(C)cc1 (stereo not drawn) | 1.55% | 2.42% (inactive) | 8.87% |
| CCOc1ccc(Br)cc1S(=O)(=O)Nc1ccc(C(=O)OC(C)C(=O)N(C)c2ccccc2)cc1 (stereo not drawn) | 0.626% | 6.66% (inactive) | 0.658% |
| CCCCCCCC[n+]1cccc(C(=O)N2c3c(nc(N)[nH]c3=O)NC(C)C2C)c1 (stereo not drawn) | 2.15% | 1.56% (inactive) | 7.45% |
| COC(=O)c1ccc(NCC(=O)N2CCCCCC2)cc1 | 2.09% | 3.14% (inactive) | 2.78% |
| COc1cccc(CN(C)CC(=O)Nc2sc3c(c2C#N)CCC3)c1 | 1.26% | 3.67% (inactive) | 4.57% |
| Cc1ccc(S(=O)(=O)C2(S(=O)(=O)c3ccc(C)cc3)CCCC2)cc1 | 39.1% | 36.4% (active) | 67.7% |
| Cc1[nH]n(-c2ccccc2)c(=O)c1/C=N/NC(=O)c1ccoc1C | 1.51% | 1.79% (inactive) | 2.88% |
| Nc1nonc1-n1nnc(C(=O)N/N=C/c2cc(Br)ccc2O)c1CSC1=NCCS1 | 0.673% | 9.12% (inactive) | 24.4% |
| OCC1(CCOc2ccccc2)CCN(Cc2cn[nH]c2-c2ccccc2)CC1 | 2.29% | 2.29% (inactive) | 7.78% |
| O=C(/C=C/c1cccs1)NCc1cccnc1 | 2.05% | 2.55% (inactive) | 5.06% |
| O=C(NC(=S)Nc1ccc(S(=O)(=O)N2CCOCC2)cc1)c1ccccc1[N+](=O)[O-] | 1.54% | 3.32% (inactive) | 3.74% |
| C=C(C)COc1ccc(-c2n[nH]c(C)c2-c2ccccc2OC)c(O)c1 | 4.86% | 6.2% (inactive) | 5.28% |
| O=C(c1cn(-c2ccccc2)nc1-c1cc2ccccc2oc1=O)N1CCOCC1 | 1.17% | 1.1% (inactive) | 0.611% |
| CCC(=O)/C=C1\Sc2ccccc2N1CC | 0.853% | 4.83% (inactive) | 6.64% |
| CN(C)Cc1ccc(F)cc1Sc1cc(Cl)ccc1Cl | 2.47% | 4.07% (inactive) | 10% |
| COc1ccc(C(=O)NN(C)c2nc(-c3ccccc3)cc(C)c2S(C)(=O)=O)cc1 | 3.04% | 2.71% (inactive) | 4.33% |
| CSc1nc(N(C)NC(=O)c2cccc(C)c2)c2ccccc2n1 | 33.9% | 13.4% (inactive) | 39.2% |
| C/C(CCC(=O)OC[C@H]1O[C@H](C#Cc2ccccc2)C=C[C@@H]1Oc1ccc(C)cc1)=N\OC[C@@H](O)[C@H]1O[C@@H]2OC(C)(C)O[C@@H]2[C@H]1O | 2.47% | 2.74% (inactive) | 9.27% |
| COc1cc2c(cc1OC)CN(C(=O)c1cc(=O)c3ccccc3o1)CC2 | 50.5% | 42.7% (active) | 31.7% |
| COc1cccc(-n2c(SCC(=O)NC3CCCCC3)nc3n[nH]c(C)c3c2=N)c1 | 11.3% | 18.4% (active) | 62.6% |
| CCCC(=O)Nc1nc2ccc(NC(=O)c3cccnc3)cc2s1 | 19.5% | 35.9% (active) | 55.8% |
| COc1ccccc1CNC(=O)c1cc(=O)c2ccccc2o1 | 2.39% | 1.71% (inactive) | 11.9% |
| O=C(N/N=C/c1ccc(OCC2COCCO2)cc1)c1ccc(Br)cc1 (stereo not drawn) | 1.72% | 2.47% (inactive) | 8.95% |

| SMILES | % Hoechst-high responders | % tubulin-high responders | toxicity |
| --- | --- | --- | --- |
| Cc1ccc(COc2ccc(/C=N/NC(=O)CN3CCCCC3)cc2)cc1 | 2.2% | 1.76% (inactive) | 4.99% |
| COc1ccccc1C(=O)n1nc(-c2ccccc2)nc1N | 2.45% | 1.99% (inactive) | 31.9% |
| COc1ccc(/C=C/CN2CCN(Cc3ccc(C)cc3)C(CCO)C2)cc1 (stereo not drawn) | 2.01% | 6.04% (inactive) | 4.33% |
| Cc1cc(C)n(-c2nc(C(F)(F)F)nc3ccccc23)n1 | 2.48% | 5.42% (inactive) | 5.25% |
| Cc1c(/C=N\NC(=O)c2cc3ccccc3o2)c2ccccc2n1C | 21.2% | 38.7% (active) | 75.1% |
| O=C(N/N=C/c1c(Cl)[nH]c2ccccc12)c1sc2ccccc2c1Cl | 42.8% | 18.9% (active) | 32.3% |
| CCN1CCN(C(=O)c2ccccc2N(C)S(=O)(=O)c2ccc(C)cc2)CC1 | 1.51% | 2.85% (inactive) | 4.04% |
| O=C(CCNS(=O)(=O)c1ccc(Br)s1)NCc1ccccc1Cl | 1.95% | 0.853% (inactive) | 9.73% |
| COc1ccccc1-c1nc(C#N)c(N2CCC(C(N)=O)CC2)o1 | 1.21% | 0.805% (inactive) | 3.26% |
| Cc1cc(C)c2c3c(sc2n1)C(c1ccccc1)C(C#N)=C(N)O3 (stereo not drawn) | 7.37% | 12.3% (inactive) | 9.16% |
| CC(C)C(=O)Nc1cccc(NC(=S)NC(=O)C(c2ccccc2)c2ccccc2)c1 | 44% | 30.3% (active) | 36.2% |
| CC(=O)Nc1ccc(Nc2c3ccccc3nc3ccccc23)cc1 | 8.03% | 12.5% (inactive) | 40.3% |
| O=c1cc(-c2ccccc2)[nH]c2cc(F)ccc12 | 48.5% | 14.7% (inactive) | 37.5% |
| N/C(=N\OS(=O)(=O)c1cccc([N+](=O)[O-])c1)c1ccncc1 | 2% | 1.6% (inactive) | 1.69% |
| CCCCN1C(=O)CCC(C(=O)O)C1c1ccc(OC)cc1 (stereo not drawn) | 2.91% | 4.23% (inactive) | 11.7% |
| COc1ccc(/C=C/C(=O)OCC(=O)Nc2cccc(Oc3ccccc3)c2)c(OC)c1 | 4.35% | 1.52% (inactive) | 2.38% |
| CCOC(=O)C1=C(C)Nc2nc3ccccc3n2C1c1cccs1 (stereo not drawn) | 2.61% | 1.67% (inactive) | 7.26% |
| COC(=O)C1=C(C)OC(N)=C(C#N)C1c1cc(OC)ccc1OC (stereo not drawn) | 4.1% | 4.68% (inactive) | 10.9% |
| CCc1ccc(-n2c(=S)sc3c(=O)n(-c4ccccc4OC)c(=S)[nH]c32)cc1 | 2.26% | 4.15% (inactive) | 6.79% |
| Cc1cc(-c2csc(N)n2)c(C)n1-c1ccccc1 | 2.12% | 6.37% (inactive) | 3.22% |
| CCCOC(=O)c1[nH]c2c(c1C)C(=O)CC(c1cc(OC)c(OC)c(OC)c1)C2 (stereo not drawn) | 1.51% | 5.08% (inactive) | 9.25% |
| CC(C)c1csc(CN2CCC(CO)(Cc3ccccc3)CC2)n1 | 1.55% | 3.05% (inactive) | 6.68% |
| COc1ccccc1Nc1nc(N)nc(CN(C)C2CCCCC2)n1 | 1.52% | 3.4% (inactive) | 5.42% |
| Cc1ccc(-n2c(SCC(=O)N3c4ccccc4Sc4ccccc43)nnc2-c2ccncc2)cc1 | 1.48% | 4.83% (inactive) | 6.63% |
| Cc1ccc(C2=Nc3c(ccc4ccccc34)C(c3ccncc3)=NN2)cc1 | 2.17% | 4.68% (inactive) | 5.9% |
| COc1ccc(OC)c(/C=C/C(=O)OCC(=O)Nc2ccc3c(c2)OCCO3)c1 | 20.4% | 17.6% (active) | 25.4% |

| SMILES | % Hoechst-high responders | % tubulin-high responders | toxicity |
| --- | --- | --- | --- |
| COC(=O)c1cc(C(=O)N(Cc2ccccc2)c2ccccn2)cc([N+](=O)[O-])c1 | 2.13% | 3.91% (inactive) | 2.76% |
| Cc1ccc(CNC(=O)CCNS(=O)(=O)c2ccc(Br)s2)cc1 | 2.82% | 2.88% (inactive) | 3.85% |
| CN1CCN(c2ccc(NC(=O)c3ccc4c(c3)[nH]c(=O)n4Cc3ccc(F)cc3)cc2)CC1 | 2.93% | 3.59% (inactive) | 6.48% |
| Cn1cccc1/C=N/NC(=O)c1ccc(OC(F)(F)C(F)F)cc1 | 2.53% | 6.72% (inactive) | 7.37% |
| Cc1csc(NC(=O)Nc2ccccc2[N+](=O)[O-])n1 | 2.72% | 1.89% (inactive) | 4.62% |
| COC(=O)CNC(=O)c1ccccc1F | 1.58% | 0.975% (inactive) | 9.24% |
| Cc1ccc(Nc2ccccc2N)cc1 | 19% | 25.1% (active) | 21.1% |
| Cc1ccc(C(=O)NC(=S)Nc2ccccc2C)cc1 | 1.22% | 1.11% (inactive) | 8.22% |
| Cn1c2ccccc2c(=O)c2c(=O)n(Cc3ccco3)c(COc3ccccc3)nc21 | 17% | 15.2% (active) | 19.6% |
| CCN1/C(=C\c2ccc3ccccc3[n+]2CC)Sc2cc(C)ccc21 | 5.5% | 8.18% (active) | 19.1% |
| CC(C)C(=O)NC(=S)Nc1ccccc1F | 1.63% | 3.48% (inactive) | 5.15% |
| Cc1[nH]n(-c2ccc(Cl)cc2)c(=O)c1/C=N/n1c(C)nc2ccccc2c1=O | 2.61% | 5.31% (inactive) | 6.25% |
| CCCCC(=O)NNC(=S)NC(=O)C(c1ccccc1)c1ccccc1 | 1.83% | 2.83% (inactive) | 2.74% |
| CC1(C)CC(=O)C(CC(=O)N2CCC(Cc3ccccc3)CC2)C(=O)C1 | 2.54% | 4.67% (inactive) | 7.14% |
| CCOC(=O)c1cc(NC(=O)c2cccnc2)cc(C(=O)OCC)c1 | 1.98% | 4.37% (inactive) | 5.37% |
| COc1ccc(-c2cc(C(=O)NCc3ccco3)no2)cc1OC | 1.41% | 1.62% (inactive) | 8.27% |
| C=CCn1cc(C(=O)NCc2ccc(Cl)cc2)c(=O)c2cc(S(=O)(=O)N(CC)CC)ccc21 | 2.4% | 2.86% (inactive) | 5.36% |
| CC[C@H]1CN2CCc3cc(OC)c(OC)cc3[C@@H]2C[C@@H]1C[C@H]1NCCc2cc(OC)c(OC)cc21 | 20.9% | 55.7% (active) | 75.2% |
| CCn1c(/C=C/Nc2ccccc2)[n+](CC)c2ccc(C(=O)OCC(F)(F)F)cc21 | 3.06% | 2.82% (inactive) | 0.486% |
| Cn1cnnc1SCC(=O)Nc1ccc(N2CCOCC2)cc1 | 3.45% | 1.73% (inactive) | 7.15% |
| O=C(Nc1ccn(Cc2ccc(F)cc2)n1)c1ccncc1 | 1.77% | 2.77% (inactive) | 3.59% |
| COC(=O)c1ccc(CN2CCN(CCCc3ccccc3)C(CCO)C2)cc1 (stereo not drawn) | 1.96% | 3.41% (inactive) | 10.2% |
| COc1ccc(C(=O)n2nc(-c3ccc(C)cc3)nc2N)cc1OC | 34.9% | 48.4% (active) | 31.5% |
| CCOc1ccc(NC(=S)N2CCC(N(C)CC3CCCO3)CC2)cc1 (stereo not drawn) | 1.17% | 2.22% (inactive) | 7.25% |
